# Reference: publication PMC11006913
# Substitutions are numbered along the chain they refer to.
# Columns and labels:
# Assay in all cases: PBM; 200 nM protein, PBS
# Settings in all cases: dsDNA, one strand shown
# HESX1 [1] = target: HESX1 (Homo sapiens, UniProt Q9UBX0 95-180, R165K)
# HESX1 [2] = target: HESX1 (Homo sapiens, UniProt Q9UBX0 95-180)
# MSX2 [3] = target: MSX2 (Homo sapiens, UniProt P35548 130-214, R199I)
# ALX1 [4] = target: ALX1 (Homo sapiens, UniProt Q15699 118-204, L144V)
# ALX1 [5] = target: ALX1 (Homo sapiens, UniProt Q15699 118-204, L144R)
# MSX2 [6] = target: MSX2 (Homo sapiens, UniProt P35548 130-214)
# HESX1 [7] = target: HESX1 (Homo sapiens, UniProt Q9UBX0 95-180, R109Q)
# PROP1 [8] = target: PROP1 (Homo sapiens, UniProt O75360 56-141, R99H)
# HESX1 [9] = target: HESX1 (Homo sapiens, UniProt Q9UBX0 95-180, P111T)
# MSX2 [10] = target: MSX2 (Homo sapiens, UniProt P35548 130-214, F161Y)
# HESX1 [11] = target: HESX1 (Homo sapiens, UniProt Q9UBX0 95-180, F115L)
# ALX1 [12] = target: ALX1 (Homo sapiens, UniProt Q15699 118-204)
# PROP1 [13] = target: PROP1 (Homo sapiens, UniProt O75360 56-141)
# PROP1 [14] = target: PROP1 (Homo sapiens, UniProt O75360 56-141, F88S)
# NKX2-6 [15] = target: T1, NKX2-6 (Homo sapiens, UniProt A6NCS4 118-204)
# T1 sequence: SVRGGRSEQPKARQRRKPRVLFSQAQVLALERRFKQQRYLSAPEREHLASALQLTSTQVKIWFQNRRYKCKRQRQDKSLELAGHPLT
# NKX2-6 [16] = target: T2, NKX2-6 (Homo sapiens, UniProt A6NCS4 118-204, F151L)
# T2 sequence: T1 sequence with F34L
# VAX1 [17] = target: VAX1 (Homo sapiens, UniProt Q5SQQ9 86-172)
# VAX1 [18] = target: VAX1 (Homo sapiens, UniProt Q5SQQ9 86-172, T142I)
# VAX1 [19] = target: VAX1 (Homo sapiens, UniProt Q5SQQ9 86-172, K157R)
# VAX1 (Homo sapiens, UniProt Q5SQQ9 86-172, K157R), sequence (Q5SQQ9 86-172 K157R): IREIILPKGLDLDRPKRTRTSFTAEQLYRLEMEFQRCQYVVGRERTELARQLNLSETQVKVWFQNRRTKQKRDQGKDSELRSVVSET
# HESX1 (Homo sapiens, UniProt Q9UBX0 95-180, F115L), sequence (Q9UBX0 95-180 F115L): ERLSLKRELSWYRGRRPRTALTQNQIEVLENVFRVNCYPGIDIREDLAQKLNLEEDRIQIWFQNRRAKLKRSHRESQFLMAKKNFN
# HESX1 (Homo sapiens, UniProt Q9UBX0 95-180), sequence (Q9UBX0 95-180): as the sequence (Q9UBX0 95-180 F115L) above, with L21F counted along it
# HESX1 (Homo sapiens, UniProt Q9UBX0 95-180, P111T), sequence (Q9UBX0 95-180 P111T): as the sequence (Q9UBX0 95-180 F115L) above, with P17T, L21F counted along it
# HESX1 (Homo sapiens, UniProt Q9UBX0 95-180, R109Q), sequence (Q9UBX0 95-180 R109Q): as the sequence (Q9UBX0 95-180 F115L) above, with R15Q, L21F counted along it
# HESX1 (Homo sapiens, UniProt Q9UBX0 95-180, R165K), sequence (Q9UBX0 95-180 R165K): as the sequence (Q9UBX0 95-180 F115L) above, with L21F, R71K counted along it
# ALX1 (Homo sapiens, UniProt Q15699 118-204, L144R), sequence (Q15699 118-204 L144R): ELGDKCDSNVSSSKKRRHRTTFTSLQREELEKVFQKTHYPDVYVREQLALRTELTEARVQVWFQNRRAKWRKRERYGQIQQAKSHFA
# ALX1 (Homo sapiens, UniProt Q15699 118-204, L144V), sequence (Q15699 118-204 L144V): as the sequence (Q15699 118-204 L144R) above, with R27V counted along it
# ALX1 (Homo sapiens, UniProt Q15699 118-204), sequence (Q15699 118-204): as the sequence (Q15699 118-204 L144R) above, with R27L counted along it
# PROP1 (Homo sapiens, UniProt O75360 56-141, R99H), sequence (O75360 56-141 R99H): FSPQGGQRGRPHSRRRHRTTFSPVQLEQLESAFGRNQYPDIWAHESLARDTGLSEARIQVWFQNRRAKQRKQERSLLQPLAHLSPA
# MSX2 (Homo sapiens, UniProt P35548 130-214, R199I), sequence (P35548 130-214 R199I): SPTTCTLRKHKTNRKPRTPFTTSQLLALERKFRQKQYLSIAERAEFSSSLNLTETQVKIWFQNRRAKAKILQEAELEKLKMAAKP
# VAX1 (Homo sapiens, UniProt Q5SQQ9 86-172), sequence (Q5SQQ9 86-172): as the sequence (Q5SQQ9 86-172 K157R) above, with R72K counted along it
# VAX1 (Homo sapiens, UniProt Q5SQQ9 86-172, T142I), sequence (Q5SQQ9 86-172 T142I): as the sequence (Q5SQQ9 86-172 K157R) above, with T57I, R72K counted along it
# MSX2 (Homo sapiens, UniProt P35548 130-214), sequence (P35548 130-214): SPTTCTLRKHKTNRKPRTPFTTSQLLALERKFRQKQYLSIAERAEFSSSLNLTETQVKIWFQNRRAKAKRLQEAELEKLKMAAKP
# MSX2 (Homo sapiens, UniProt P35548 130-214, F161Y), sequence (P35548 130-214 F161Y): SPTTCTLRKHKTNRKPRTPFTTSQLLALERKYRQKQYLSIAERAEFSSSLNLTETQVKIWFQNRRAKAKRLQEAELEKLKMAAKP
# PROP1 (Homo sapiens, UniProt O75360 56-141, F88S), sequence (O75360 56-141 F88S): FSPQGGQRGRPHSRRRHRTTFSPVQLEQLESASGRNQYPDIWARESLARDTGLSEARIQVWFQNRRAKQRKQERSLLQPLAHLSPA
# PROP1 (Homo sapiens, UniProt O75360 56-141), sequence (O75360 56-141): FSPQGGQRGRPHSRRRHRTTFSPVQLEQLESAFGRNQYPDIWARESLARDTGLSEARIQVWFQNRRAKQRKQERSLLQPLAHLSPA
sequence,measurement,setting,value
AGTAATTG,binding signal,HESX1 [1],"11.8 upbm affinity estimate (log intensity, higher = more binding, comparable within an allelic series)"
same,binding signal,HESX1 [2],"12 upbm affinity estimate (log intensity, higher = more binding, comparable within an allelic series)"
same,binding signal,MSX2 [3],"12.5 upbm affinity estimate (log intensity, higher = more binding, comparable within an allelic series)"
same,binding signal,ALX1 [4],"11.4 upbm affinity estimate (log intensity, higher = more binding, comparable within an allelic series)"
same,binding signal,ALX1 [5],"10.9 upbm affinity estimate (log intensity, higher = more binding, comparable within an allelic series)"
same,binding signal,MSX2 [6],"13.7 upbm affinity estimate (log intensity, higher = more binding, comparable within an allelic series)"
same,binding signal,HESX1 [7],"8.47 upbm affinity estimate (log intensity, higher = more binding, comparable within an allelic series)"
same,binding signal,PROP1 [8],"11 upbm affinity estimate (log intensity, higher = more binding, comparable within an allelic series)"
same,binding signal,HESX1 [9],"10.3 upbm affinity estimate (log intensity, higher = more binding, comparable within an allelic series)"
same,binding signal,MSX2 [10],"13.4 upbm affinity estimate (log intensity, higher = more binding, comparable within an allelic series)"
same,binding signal,HESX1 [11],"7.48 upbm affinity estimate (log intensity, higher = more binding, comparable within an allelic series)"
same,binding signal,ALX1 [12],"12 upbm affinity estimate (log intensity, higher = more binding, comparable within an allelic series)"
GCAGCGCA,binding signal,HESX1 [1],"6.45 upbm affinity estimate (log intensity, higher = more binding, comparable within an allelic series)"
same,binding signal,HESX1 [2],"6.27 upbm affinity estimate (log intensity, higher = more binding, comparable within an allelic series)"
same,binding signal,PROP1 [13],"6.75 upbm affinity estimate (log intensity, higher = more binding, comparable within an allelic series)"
same,binding signal,HESX1 [7],"6.54 upbm affinity estimate (log intensity, higher = more binding, comparable within an allelic series)"
same,binding signal,PROP1 [8],"6.76 upbm affinity estimate (log intensity, higher = more binding, comparable within an allelic series)"
same,binding signal,HESX1 [9],"6.47 upbm affinity estimate (log intensity, higher = more binding, comparable within an allelic series)"
same,binding signal,PROP1 [14],"6.81 upbm affinity estimate (log intensity, higher = more binding, comparable within an allelic series)"
same,binding signal,HESX1 [11],"6.53 upbm affinity estimate (log intensity, higher = more binding, comparable within an allelic series)"
AGCCCGCG,binding signal,HESX1 [1],"6.57 upbm affinity estimate (log intensity, higher = more binding, comparable within an allelic series)"
same,binding signal,HESX1 [2],"6.54 upbm affinity estimate (log intensity, higher = more binding, comparable within an allelic series)"
same,binding signal,HESX1 [7],"6.6 upbm affinity estimate (log intensity, higher = more binding, comparable within an allelic series)"
same,binding signal,HESX1 [9],"6.57 upbm affinity estimate (log intensity, higher = more binding, comparable within an allelic series)"
same,binding signal,HESX1 [11],"6.48 upbm affinity estimate (log intensity, higher = more binding, comparable within an allelic series)"
CTCAATAC,binding signal,HESX1 [1],"7.27 upbm affinity estimate (log intensity, higher = more binding, comparable within an allelic series)"
same,binding signal,HESX1 [2],"7.48 upbm affinity estimate (log intensity, higher = more binding, comparable within an allelic series)"
same,binding signal,HESX1 [7],"7.22 upbm affinity estimate (log intensity, higher = more binding, comparable within an allelic series)"
same,binding signal,HESX1 [9],"7.29 upbm affinity estimate (log intensity, higher = more binding, comparable within an allelic series)"
CAGCTCGG,binding signal,HESX1 [1],"6.3 upbm affinity estimate (log intensity, higher = more binding, comparable within an allelic series)"
same,binding signal,HESX1 [2],"6.27 upbm affinity estimate (log intensity, higher = more binding, comparable within an allelic series)"
same,binding signal,NKX2-6 [15],"8.88 upbm affinity estimate (log intensity, higher = more binding, comparable within an allelic series)"
same,binding signal,HESX1 [7],"6.34 upbm affinity estimate (log intensity, higher = more binding, comparable within an allelic series)"
same,binding signal,HESX1 [9],"6.3 upbm affinity estimate (log intensity, higher = more binding, comparable within an allelic series)"
same,binding signal,NKX2-6 [16],"9.23 upbm affinity estimate (log intensity, higher = more binding, comparable within an allelic series)"
same,binding signal,HESX1 [11],"6.51 upbm affinity estimate (log intensity, higher = more binding, comparable within an allelic series)"
ATTGATTC,binding signal,HESX1 [1],"7.97 upbm affinity estimate (log intensity, higher = more binding, comparable within an allelic series)"
same,binding signal,HESX1 [2],"8.12 upbm affinity estimate (log intensity, higher = more binding, comparable within an allelic series)"
same,binding signal,HESX1 [7],"7.41 upbm affinity estimate (log intensity, higher = more binding, comparable within an allelic series)"
same,binding signal,HESX1 [9],"7.74 upbm affinity estimate (log intensity, higher = more binding, comparable within an allelic series)"
CACGGCGC,binding signal,HESX1 [1],"6.6 upbm affinity estimate (log intensity, higher = more binding, comparable within an allelic series)"
same,binding signal,HESX1 [2],"6.29 upbm affinity estimate (log intensity, higher = more binding, comparable within an allelic series)"
same,binding signal,HESX1 [7],"6.5 upbm affinity estimate (log intensity, higher = more binding, comparable within an allelic series)"
same,binding signal,VAX1 [17],"7.16 upbm affinity estimate (log intensity, higher = more binding, comparable within an allelic series)"
same,binding signal,HESX1 [9],"6.54 upbm affinity estimate (log intensity, higher = more binding, comparable within an allelic series)"
same,binding signal,HESX1 [11],"6.57 upbm affinity estimate (log intensity, higher = more binding, comparable within an allelic series)"
same,binding signal,VAX1 [18],"7.21 upbm affinity estimate (log intensity, higher = more binding, comparable within an allelic series)"
same,binding signal,VAX1 [19],"7.23 upbm affinity estimate (log intensity, higher = more binding, comparable within an allelic series)"
CTGGGCTC,binding signal,HESX1 [1],"6.43 upbm affinity estimate (log intensity, higher = more binding, comparable within an allelic series)"
same,binding signal,HESX1 [2],"6.41 upbm affinity estimate (log intensity, higher = more binding, comparable within an allelic series)"
same,binding signal,ALX1 [4],"6.37 upbm affinity estimate (log intensity, higher = more binding, comparable within an allelic series)"
same,binding signal,ALX1 [5],"6.38 upbm affinity estimate (log intensity, higher = more binding, comparable within an allelic series)"
same,binding signal,HESX1 [7],"6.43 upbm affinity estimate (log intensity, higher = more binding, comparable within an allelic series)"
same,binding signal,HESX1 [9],"6.51 upbm affinity estimate (log intensity, higher = more binding, comparable within an allelic series)"
same,binding signal,HESX1 [11],"6.39 upbm affinity estimate (log intensity, higher = more binding, comparable within an allelic series)"
same,binding signal,ALX1 [12],"6.38 upbm affinity estimate (log intensity, higher = more binding, comparable within an allelic series)"
CCGAGTCG,binding signal,HESX1 [1],"6.6 upbm affinity estimate (log intensity, higher = more binding, comparable within an allelic series)"
same,binding signal,HESX1 [2],"6.58 upbm affinity estimate (log intensity, higher = more binding, comparable within an allelic series)"
same,binding signal,HESX1 [7],"6.45 upbm affinity estimate (log intensity, higher = more binding, comparable within an allelic series)"
same,binding signal,HESX1 [9],"6.56 upbm affinity estimate (log intensity, higher = more binding, comparable within an allelic series)"
same,binding signal,HESX1 [11],"6.36 upbm affinity estimate (log intensity, higher = more binding, comparable within an allelic series)"
